# Measurements taken from PubChem BioAssay AID1259415 (National Center for Advancing Translational Sciences (NCATS), 2018).
# The whole screen tested about 410,000 compounds, of which about 18,000 (4.4%) were called active. About 7% were inconclusive and are not listed. Only a selection was taken, and actives are over-represented in it overall. Unmarked numbers belong to inactive results. Cut-off read from the data, not from the text of the source: active = activity change below about -60%; inconclusive = no clear call, values can overlap the other calls; inactive = above about -39%.
# Experiment: qHTS Assay for inhibitors of the human cytomegalovirus (HCMV)
# Settings: HFF cells, HCMV-luciferase reporter, 72 h; at 57.5 µM; active compounds read low
# Procedure, shortened: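 Inhibition of viral replication was scored as loss of reporter luminescence in HFFs infected with HCMV-luciferase (MOI 1 PFU/cell) for 72 h; compounds tested at 2 doses, normalized to buffer and Salinomycin controls.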
# % is set by controls: 0 for no effect and ±100 for the full control effect.
row,Compound,"activity change, negative = inhibition"
1,O=C(NCCCN1CCCC1=O)C(=O)NCC1OCCN1S(=O)(=O)c1ccc(Br)cc1 (configuration not stated),-19.1%
2,Cc1cccc2nc(-c3ccc(Cl)s3)c(Nc3ccc4c(c3)OCCO4)n12,19.5%
3,COC(=O)Cc1[nH]n(-c2nc3ccccc3s2)c(=O)c1C(C)=Nc1ccc(OC)cc1,-94.3% (active)
4,Cc1ccc2nc(/C(C#N)=C\c3ccc(OC(=O)c4cccs4)cc3)[nH]c2c1,-67.5% (active)
5,Cc1ccc(-c2noc(CSc3nnc(-c4ccc(Cl)cc4)n3C)n2)cc1,-12.3%
6,Cc1sc2ncnc(N3CCC(C(=O)Nc4ccc(F)cc4Cl)CC3)c2c1C,-21.6%
7,O=C(NCc1ccccc1CN1CCCC1)c1cccc(S(=O)(=O)Nc2ccc(F)cc2)c1,56.8%
8,Cc1oc(-c2ccccc2)nc1Cn1c(SCc2cccc(C(F)(F)F)c2)nc2cccnc21,-23.2%
9,CCOc1ccc(-n2c(C)nc3c(cnn3-c3ccc(C)cc3)c2=O)cc1,-26.3%
10,COc1cc(C(=O)Nc2ccc(OCc3cc(=O)n4cc(C)sc4n3)cc2)cc(OC)c1OC,13.1%
11,c1cncc(CNCCc2c[nH]c3ccccc23)c1,-8.49%
12,Cc1ccc2nc(/C(C#N)=C/c3ccccc3F)[nH]c2c1,206%
13,COc1cc(NC(=O)c2nn(-c3ccc(C)cc3)c(=O)c3c2c2ccccc2n3C)cc(OC)c1OC,8.56%
14,CCO/C=C1\C(=O)N(c2ccc(OCC)cc2)C(=O)c2ccccc21,-9.21%
15,Cc1ccc2c(c1)-c1c(cnn1CC(=O)Nc1ccccc1C#N)CO2,-27.6%
16,c1ccc2c(c1)OCC(c1nn3cnnc3s1)O2 (configuration not stated),-4.38%
17,COc1ccc(Cn2ccn(CC(=O)Nc3cc(C)ccc3C)c(=O)c2=O)cc1,15.8%
18,O=C(/C=C/Sc1ncn[nH]1)c1ccc(Cl)cc1,-76.4% (active)
19,Cc1nc(SCC(=O)NC2CCCC2)[nH]c(=O)c1C,-10.8%
20,O=C(N/N=C/c1ccc([N+](=O)[O-])o1)c1cn(-c2ccccc2)nc1-c1ccc(F)cc1,-65.8% (active)
21,CCCCC(=O)Nc1ccc(C(=O)Nc2cc(C(F)(F)F)ccc2Cl)cc1,-64% (active)
22,O=C(OCCOc1ccccc1F)c1cc(S(=O)(=O)N2CCOCC2)ccc1F,-18%
23,CC1=C(C)CC(C(=O)NNC(=O)c2ccccc2O)C(C(=O)O)C1 (configuration not stated),-89.9% (active)
24,CC1CCN(C(=O)c2ccc3c(c2)NC(=O)CN3)CC1,-12.7%

row,Compound,"activity change, negative = inhibition"
1,COc1ccc(OC)c(-c2csc(-c3c(N)c(C(=O)c4ccccc4)n4ccccc34)n2)c1,5.78%
2,COC(=O)c1ccc(CSc2nnc(NC(C)C)s2)cc1,-2.57%
3,O=C(Nc1ccc(S(=O)(=O)N2CCOCC2)cc1)C1CCN(S(=O)(=O)c2ccc(Cl)cc2)CC1,-78.5% (active)
4,CCOC(=O)C1C(C)C(C(C)(C)C)N(S(=O)(=O)c2ccc(C)cc2)C1c1ccccc1 (configuration not stated),-77.2% (active)
5,COc1ccccc1OCCCn1c(-c2ccc(Cl)cc2)nc2ccccc2c1=O,39.4%
6,Cc1cc(C)cc(OC(C)C(=O)Nc2nc3c(s2)CCCC3)c1 (configuration not stated),-26.6%
7,CCOC(=O)[C@]12CCC=C1N(CCC1=CCCCC1)C(=O)[C@H](CC(=O)NCc1ccc(C)o1)C2,-0.404%
8,CCN(CC)C(=O)CSC1c2ccccc2C(=O)N1c1ccccc1 (configuration not stated),-6.4%
9,O=C(O)CN1c2cccc3cccc(c23)S1(=O)=O,24.9%
10,Cc1ccc(C)c(N2CCN(C(=O)CCCCCn3c(=S)[nH]c4ccc(N5CCOCC5)cc4c3=O)CC2)c1,-88.3% (active)
11,CCCn1nnnc1NCc1ccc(OC)cc1,-30.2%
12,O=C(Nc1ccc(N2CCN(C(=O)c3ccccc3)CC2)c(Cl)c1)c1cccnc1,-70.9% (active)
13,O=[N+]([O-])c1cc(S(=O)(=O)Nc2cccc(Cl)c2)ccc1N=Nc1c(O)[nH]c2ccccc12,-78.2% (active)
14,C=CCN1C(=O)N(Cc2ccccc2)c2ccccc2S1(=O)=O,8.55%
15,CSc1nc(-c2ccc(F)cc2)nc2c1Cc1c(CO)cnc(C)c1O2,4.76%
16,CCS(=O)(=O)N1CCc2cc(C(=O)NCc3ccc(C)cc3)ccc21,-3.25%
17,CCCS(=O)(=O)NC(=O)C1(C)CCCN(C(=O)c2cc(C)on2)C1 (configuration not stated),32.5%
18,O=C(CCc1ccc(S(=O)(=O)N2CCOCC2)cc1)Nc1ccc2ccccc2c1,-9.83%
19,CCOc1ccc(OCc2ccc(C(=O)N(C)c3ccccc3)o2)cc1,41.3%
20,COc1cccc(CNn2cn[nH]c2=S)c1OCc1ccccc1,-23.6%
21,CC(C)CC(=O)Nc1ccc(Cc2ccncc2)cc1,-32.9%
22,CCn1c(-c2ccncc2)n[nH]c1=S,-21.8%
23,COc1ccc(S(=O)(=O)N[C@H]2CC[C@@]34CCCN3C(=O)CCC[C@H]4[C@H]2Cc2ccccc2)cc1,-13.9%
